In PubChem BioAssay AID1345085 (National Center for Advancing Translational Sciences (NCATS), 2018):
Results filed as inconclusive are left out. Unmarked numbers belong to inactive results. Active and inactive are the calls of the source. The call rests on the fitted dose curve; in most records, active means well fitted cell-killing curve with a large enough effect; inconclusive means small, poorly fitted or top-dose-only effect, or effect the other way; inactive means no such curve, though single readings can be large or run the other way.

system: SW626; assay: Confirmatory qHTS for gynecologic anti-cancer compounds from libraries of approved drugs and bioactive compounds; details: gynecologic cancer cell panel viability, ATPlite luminescence, 48 h; series mostly up to 57.6 µM; activity change, negative = viability loss: at the top concentration; further: nearly all actives have a fitted effect of over 55% in size
Outline: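 Cells (1,000/well) were plated, left 16 h at 37 C/5% CO2, then given compound at 11 concentrations (1:3) from 57.5 uM to 0.977 nM for 48 h. ATPlite luminescence after 15 min at room temperature gave IC50 values.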
On the % scale 0 is the no-effect control and ±100 the full control effect; potency means the concentration at half of the fitted maximal effect.

Row | SMILES | activity change, negative = viability loss [%] | Potency
1 | CN(C[C@@H]1COCCO1)S(=O)(=O)Nc1ccc2ccc3ncc(-c4cnn(C)c4)cc3c(=O)c2c1 | 0.279 | 
2 | CN(Cc1cnc2nc(N)nc(N)c2n1)c1ccc(C(=O)N[C@@H](CCC(=O)O)C(=O)O)cc1 | 39.2 | 
3 | COc1ccc2c(c1)c(CC(=O)O)c(C)n2C(=O)c1ccc(Cl)cc1 | 1.53 | 
4 | CC(C)Oc1ccc2c(=O)c(-c3ccccc3)coc2c1 |  | 21.7 µM (active)
5 | CC[C@H](CC#N)OC(=O)N[C@@H](C)c1cccc(NC(=O)Nc2ccc(-c3cnco3)c(OC)c2)c1 | -9.55 | 
6 | CN1CCN(c2ccc(OC(F)(F)F)c(Nc3ncc4c(n3)-c3c(c(C(N)=O)nn3CCO)CC4)c2)CC1 | 3.2 | 
7 | CC(=O)OC12COC1CC(O)C1(C)C(=O)C(O)C3=C(C)C(OC(=O)C(O)C(NC(=O)OC(C)(C)C)c4ccccc4)CC(O)(C(OC(=O)c4ccccc4)C21)C3(C)C (stereo not drawn) | 8.89 | 
8 | N#CC1(c2cccc(C(=O)Nc3cc(Oc4ccc5nc(NC(=O)C6CC6)sc5n4)ccc3F)c2Cl)CC1 |  | 4.85 µM (active)
9 | CNC(=O)c1ccccc1Sc1ccc2c(/C=C/c3ccccn3)n[nH]c2c1 |  | 21.7 µM (active)
10 | CCCCN(CCCC)C(=O)CN1C[C@H](c2ccc3c(c2)OCO3)[C@@H](C(=O)O)[C@@H]1c1ccc(OC)cc1 | -13 | 
11 | CNc1nc(Nc2ccc(C(=O)N3CCOCC3)cc2OC)ncc1Cl | 5.85 | 
12 | CC[C@@]1(O)C(=O)OCc2c1cc1n(c2=O)Cc2cc3cc(O)ccc3nc2-1 |  | 0.217 µM (active)
13 | CC(C)(C(=O)NCC(F)(F)C(F)(F)F)C(=O)NC1C(=O)Nc2ccccc2-c2ccccc21 (stereo not drawn) | -11 | 
